According to PubChem BioAssay (EPA / NIEHS):
The source made the active and inactive calls. How the source made its calls: active means hit-call score of the fitted dose curve at least 0.9, where 1 is the maximum; inactive means score below 0.9.

Columns and labels:
[1] = biological target: Bile acid receptor (Homo sapiens) (UniProt Q96RI1); test: ATG_IR1_CIS: Attagene CIS-FACTORIAL HepG2 Assay for human Nuclear Receptor Subfamily 1 Group H Member 4 (NR1H4), IR1 submotif (AID 2282946); conditions: IR1 reporter transcription, actives raise or lower the signal
Bile acid receptor (Homo sapiens), sequence (Q96RI1 whole entry, looked up, the tested form may be a part): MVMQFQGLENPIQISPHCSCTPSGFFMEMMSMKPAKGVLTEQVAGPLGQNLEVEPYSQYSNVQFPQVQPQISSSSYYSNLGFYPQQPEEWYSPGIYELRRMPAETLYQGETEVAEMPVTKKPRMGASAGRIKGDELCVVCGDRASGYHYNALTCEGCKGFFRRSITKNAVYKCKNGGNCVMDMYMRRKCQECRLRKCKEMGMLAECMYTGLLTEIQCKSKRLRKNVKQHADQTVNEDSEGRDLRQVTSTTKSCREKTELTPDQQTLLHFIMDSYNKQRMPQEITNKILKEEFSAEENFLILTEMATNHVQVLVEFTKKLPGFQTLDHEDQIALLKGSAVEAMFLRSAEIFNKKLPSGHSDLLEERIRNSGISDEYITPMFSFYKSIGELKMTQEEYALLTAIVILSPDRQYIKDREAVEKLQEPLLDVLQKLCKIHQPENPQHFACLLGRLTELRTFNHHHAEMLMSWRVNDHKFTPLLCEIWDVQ
Summary of the method: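 Cells (human HepG2) carry transiently transfected cis-promoter reporter transcription units. Compounds are incubated 24 h, total RNA is reverse-transcribed and amplified, and labelled fragments are resolved by capillary electrophoresis. Curves use DMSO as baseline.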

[2] = ATG_GRE_CIS: Attagene CIS-FACTORIAL HepG2 Assay for human Glucocorticoid Response Elements (GRE) (AID 2282947); conditions: HepG2 GRE cis-reporter, Attagene multiplex mRNA; actives raise or lower the signal
Summary of the method: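 Assay uses human hepatoma HepG2 cells transfected with cis-promoter reporter units, exposed 24 h. mRNA from reporters detected by RT-PCR plus capillary electrophoresis; DMSO serves as negative control and baseline.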

[3] = ATG_ISRE_CIS: Attagene CIS-FACTORIAL HepG2 Assay for human Interferon Regulatory Factor 1 (IRF1) binding to an Interferon-Stimulated Response Element (ISRE) (AID 2282948); conditions: HepG2 ISRE cis-reporter (Attagene), mRNA transcription readout; actives raise or lower the signal
Summary of the method: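 Transfected HepG2 (multiple reporter transcription units, cis elements) dosed 24 h. RNA → oligo(dT) RT → PCR → 6-FAM primer extension → HpaI → CE. DMSO = negative control/baseline.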

[4] = ATG_M_32_CIS: Attagene CIS-FACTORIAL HepG2 Assay for M32 Transcription Factor (Internal Marker) (AID 2282949); conditions: HepG2 Attagene cis-factorial M32 reporter, mRNA; actives raise or lower the signal;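 further: background control marker of the multiplexed CIS panel rather than a real target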
Summary of the method: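 Following 24 h chemical exposure of HepG2 cells transiently expressing cis-promoter reporter constructs, reporter transcript levels were determined by RT-PCR with fluorescent labelling and capillary electrophoresis, then fitted bidirectionally against DMSO.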

[5] = ATG_M_06_CIS: Attagene CIS-FACTORIAL HepG2 Assay for M06 Transcription Factor (Internal Marker) (AID 2282950); conditions: HepG2 Attagene CIS-FACTORIAL M06 internal marker reporter; actives raise or lower the signal
Summary of the method: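 Internal background marker within multiplexed cis-reporter HepG2 system. Cells transiently transfected, dosed 24 h; reporter mRNA measured by RT-PCR, HpaI digestion and capillary electrophoresis. Bidirectional fit relative to DMSO.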

[6] = biological target: Hypoxia-inducible factor 1-alpha (Homo sapiens) (UniProt Q16665); test: ATG_HIF1a_CIS: Attagene CIS-FACTORIAL HepG2 Assay for human Hypoxia Inducible Factor 1 (HIF1A) (AID 2282951); conditions: HepG2 Attagene cis-factorial HIF1a reporter transcription; actives raise or lower the signal
Hypoxia-inducible factor 1-alpha (Homo sapiens), sequence (Q16665 whole entry, looked up): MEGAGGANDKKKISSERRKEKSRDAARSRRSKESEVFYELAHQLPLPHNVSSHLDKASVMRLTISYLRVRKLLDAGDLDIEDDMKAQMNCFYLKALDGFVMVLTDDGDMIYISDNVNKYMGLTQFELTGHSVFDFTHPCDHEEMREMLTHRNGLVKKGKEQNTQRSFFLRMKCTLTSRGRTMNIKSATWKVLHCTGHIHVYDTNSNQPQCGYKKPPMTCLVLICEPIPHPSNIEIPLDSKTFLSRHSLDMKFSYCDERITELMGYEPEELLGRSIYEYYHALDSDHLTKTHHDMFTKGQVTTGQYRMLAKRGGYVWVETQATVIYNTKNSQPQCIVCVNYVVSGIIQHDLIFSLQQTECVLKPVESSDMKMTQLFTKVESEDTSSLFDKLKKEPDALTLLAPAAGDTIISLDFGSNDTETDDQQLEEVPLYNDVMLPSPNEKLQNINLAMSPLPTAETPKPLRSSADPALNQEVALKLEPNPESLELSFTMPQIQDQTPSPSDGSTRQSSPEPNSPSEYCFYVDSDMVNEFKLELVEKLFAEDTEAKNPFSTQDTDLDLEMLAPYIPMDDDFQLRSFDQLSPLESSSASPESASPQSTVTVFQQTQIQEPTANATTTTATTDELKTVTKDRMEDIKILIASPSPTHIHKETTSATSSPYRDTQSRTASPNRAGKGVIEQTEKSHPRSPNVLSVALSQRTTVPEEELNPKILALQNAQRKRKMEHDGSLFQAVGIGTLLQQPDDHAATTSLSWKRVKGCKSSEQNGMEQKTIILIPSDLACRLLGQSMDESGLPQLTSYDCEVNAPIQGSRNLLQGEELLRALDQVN
Summary of the method: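 Measures endogenous transcription-factor activity through cis-regulated reporter mRNA in HepG2. Cells dosed 24 h; transcripts quantified by RT-PCR with 6-FAM-labelled products separated by capillary electrophoresis; DMSO serves as negative control.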

[7] = biological target: Hepatocyte nuclear factor 6 (Homo sapiens) (UniProt Q9UBC0); test: ATG_HNF6_CIS: Attagene CIS-FACTORIAL HepG2 Assay for human Hepatocyte Nuclear Factor 6 (HNF6) (AID 2282952); conditions: HepG2 Attagene cis-factorial HNF6 reporter transcription; actives raise or lower the signal
Hepatocyte nuclear factor 6 (Homo sapiens), sequence (Q9UBC0 whole entry, looked up): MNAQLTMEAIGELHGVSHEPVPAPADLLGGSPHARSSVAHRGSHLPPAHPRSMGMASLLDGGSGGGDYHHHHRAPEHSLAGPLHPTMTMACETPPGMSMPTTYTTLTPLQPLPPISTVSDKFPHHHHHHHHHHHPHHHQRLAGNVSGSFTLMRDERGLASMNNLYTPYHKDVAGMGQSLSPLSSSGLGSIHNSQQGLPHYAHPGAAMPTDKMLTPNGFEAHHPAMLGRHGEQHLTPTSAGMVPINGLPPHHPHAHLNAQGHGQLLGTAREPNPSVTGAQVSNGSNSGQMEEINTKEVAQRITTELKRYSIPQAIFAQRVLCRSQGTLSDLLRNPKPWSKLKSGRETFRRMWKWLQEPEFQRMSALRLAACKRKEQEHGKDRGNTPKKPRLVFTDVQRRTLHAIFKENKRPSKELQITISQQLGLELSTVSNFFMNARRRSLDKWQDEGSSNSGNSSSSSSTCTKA
Summary of the method: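 HepG2, transient MRTU transfection (cis promoters); 24 h chemical exposure; total RNA → oligo(dT) RT → PCR → 6-FAM labelling → HpaI cut → CE; bidirectional fit vs DMSO.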

[8] = biological target: Heat shock factor protein 1 (Homo sapiens) (UniProt Q00613); test: ATG_HSE_CIS: Attagene CIS-FACTORIAL HepG2 Assay for human Heat Shock Transcription Factor 1 (HSE) (AID 2282953); conditions: HepG2 HSE cis-reporter, Attagene RNA transcription; actives raise or lower the signal
Heat shock factor protein 1 (Homo sapiens), sequence (Q00613 whole entry, looked up): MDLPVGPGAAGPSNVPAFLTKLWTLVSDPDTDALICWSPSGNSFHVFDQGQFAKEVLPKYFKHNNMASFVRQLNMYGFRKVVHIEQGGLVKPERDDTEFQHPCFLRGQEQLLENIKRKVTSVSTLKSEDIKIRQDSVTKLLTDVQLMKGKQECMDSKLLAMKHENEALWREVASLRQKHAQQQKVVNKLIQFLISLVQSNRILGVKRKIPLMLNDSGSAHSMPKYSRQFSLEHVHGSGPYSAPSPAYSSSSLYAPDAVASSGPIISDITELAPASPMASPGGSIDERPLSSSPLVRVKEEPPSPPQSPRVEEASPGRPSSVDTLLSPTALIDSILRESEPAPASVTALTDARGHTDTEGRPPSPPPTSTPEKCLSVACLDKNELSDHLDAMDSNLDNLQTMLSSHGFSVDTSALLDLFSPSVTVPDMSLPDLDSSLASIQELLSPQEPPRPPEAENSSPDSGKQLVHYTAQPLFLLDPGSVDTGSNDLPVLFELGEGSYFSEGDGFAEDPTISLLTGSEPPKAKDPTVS
Summary of the method: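 HepG2 cells transfected with cis-promoter reporter units sensing endogenous transcription factor activity; reporter mRNA quantified 24 h post-dose by RT-PCR and capillary electrophoresis of 6-FAM-labelled products. Bidirectional fitting against DMSO.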

[9] = ATG_MRE_CIS: Attagene CIS-FACTORIAL HepG2 Assay for human Metal Responsive Element (MRE) (AID 2282954); conditions: HepG2 MRE cis-reporter transcription, Attagene multiplex; actives raise or lower the signal
Summary of the method: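 After a 24 h chemical exposure, transiently transfected HepG2 cells yield RNA whose reporter sequences are amplified, FAM-labelled and sized by capillary electrophoresis. Curves are fitted bidirectionally relative to DMSO.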

[10] = biological target: Paired box protein Pax-6 (Homo sapiens) (UniProt P26367); test: ATG_Pax6_CIS: Attagene CIS-FACTORIAL HepG2 Assay for human Paired Box 6 (PAX6) (AID 2282956); conditions: HepG2 CIS-FACTORIAL PAX6 reporter transcription, RNA readout; actives raise or lower the signal
Paired box protein Pax-6 (Homo sapiens), sequence (P26367 whole entry, looked up): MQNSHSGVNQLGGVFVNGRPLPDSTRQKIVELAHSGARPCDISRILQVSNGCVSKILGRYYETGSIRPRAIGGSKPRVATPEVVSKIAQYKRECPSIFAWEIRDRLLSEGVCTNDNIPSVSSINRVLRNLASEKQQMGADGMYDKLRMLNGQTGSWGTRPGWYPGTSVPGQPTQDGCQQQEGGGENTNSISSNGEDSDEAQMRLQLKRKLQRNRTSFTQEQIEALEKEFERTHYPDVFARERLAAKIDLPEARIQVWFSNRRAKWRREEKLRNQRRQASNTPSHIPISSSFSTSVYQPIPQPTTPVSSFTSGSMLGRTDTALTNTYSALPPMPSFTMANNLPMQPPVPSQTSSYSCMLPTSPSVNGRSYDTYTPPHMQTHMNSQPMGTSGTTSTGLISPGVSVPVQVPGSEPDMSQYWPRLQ
Summary of the method: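 Transient MRTU transfection of HepG2 → compound exposure 24 h → TriZol RNA, oligo(dT) RT → PCR, 6-FAM primer extension, HpaI cut → capillary electrophoresis; activity fitted both directions against DMSO.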

[11] = ATG_PXRE_CIS: Attagene CIS-FACTORIAL HepG2 Assay for human Pregnane X Receptor Element (PXRE) (AID 2282957); conditions: HepG2 Attagene CIS-FACTORIAL PXRE reporter, mRNA; actives raise or lower the signal
Summary of the method: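 Transfect HepG2 with MRTUs (cis promoter elements); dose chemical, incubate 24 h; isolate RNA, RT with oligo(dT), PCR, 6-FAM label, HpaI cut, CE. Gain/loss fit vs DMSO.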

[12] = ATG_Sox_CIS: Attagene CIS-FACTORIAL HepG2 Assay for human SRY-box transcription factor (SOX) (AID 2282960); conditions: HepG2 Attagene cis-factorial SOX reporter, mRNA; actives raise or lower the signal
Summary of the method: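 Transient MRTU transfection of HepG2; 24 h compound incubation; TriZol RNA, oligo(dT) RT, PCR, 6-FAM primer extension, HpaI cut, CE. Bidirectional fit, DMSO = baseline.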

[13] = biological target: Transcription factor Sp1 (Homo sapiens) (UniProt P08047); test: ATG_Sp1_CIS: Attagene CIS-FACTORIAL HepG2 Assay for human Specificity Protein 1 (Sp1) (AID 2282961); conditions: HepG2 Sp1 cis-reporter transcription, actives raise or lower the signal
Transcription factor Sp1 (Homo sapiens), sequence (P08047 whole entry, looked up): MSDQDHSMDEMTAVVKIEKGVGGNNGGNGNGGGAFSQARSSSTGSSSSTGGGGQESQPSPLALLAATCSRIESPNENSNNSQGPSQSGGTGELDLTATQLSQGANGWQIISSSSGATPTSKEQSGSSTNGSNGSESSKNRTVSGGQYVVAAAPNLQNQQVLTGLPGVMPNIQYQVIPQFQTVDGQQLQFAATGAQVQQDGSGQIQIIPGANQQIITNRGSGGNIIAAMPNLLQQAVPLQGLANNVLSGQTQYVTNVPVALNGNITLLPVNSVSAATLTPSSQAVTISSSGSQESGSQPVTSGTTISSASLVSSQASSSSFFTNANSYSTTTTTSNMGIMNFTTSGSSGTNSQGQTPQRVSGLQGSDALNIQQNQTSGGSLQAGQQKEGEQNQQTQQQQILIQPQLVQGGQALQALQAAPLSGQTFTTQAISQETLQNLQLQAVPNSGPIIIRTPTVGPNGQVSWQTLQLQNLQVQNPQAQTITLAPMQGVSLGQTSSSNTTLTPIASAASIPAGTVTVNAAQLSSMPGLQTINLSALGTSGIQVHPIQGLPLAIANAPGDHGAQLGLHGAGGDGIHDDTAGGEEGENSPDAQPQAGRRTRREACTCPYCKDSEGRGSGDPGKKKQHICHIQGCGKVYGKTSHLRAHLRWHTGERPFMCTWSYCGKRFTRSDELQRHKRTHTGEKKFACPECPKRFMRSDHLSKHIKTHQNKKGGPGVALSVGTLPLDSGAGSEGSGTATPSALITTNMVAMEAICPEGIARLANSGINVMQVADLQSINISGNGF
Summary of the method: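 Endogenous Sp1 activity was gauged in human liver HepG2 cells bearing transfected reporter units under a cis-regulating promoter. After 24 h dosing, reporter mRNA was quantified by RT-PCR with capillary electrophoresis, and activity fitted bidirectionally versus DMSO.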

[14] = ATG_SREBP_CIS: Attagene CIS-FACTORIAL HepG2 Assay for human Sterol Regulatory Element Binding (SREBP) (AID 2282962); conditions: HepG2 Attagene cis-factorial SREBP reporter, mRNA; actives raise or lower the signal
Summary of the method: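 Transfected HepG2 (cis-regulated reporter library, endogenous TFs) → compound 24 h → total RNA → oligo(dT) RT → reporter-specific PCR → FAM primer extension, HpaI cut → CE fluorescence. Fit bidirectional vs DMSO.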

[15] = biological target: Signal transducer and activator of transcription 3 (Homo sapiens) (UniProt P40763); test: ATG_STAT3_CIS: Attagene CIS-FACTORIAL HepG2 Assay for human Signal Transducer and Activator of Transcription 3 (STAT3) (AID 2282963); conditions: HepG2, Attagene cis-factorial STAT3 reporter transcription; actives raise or lower the signal
Signal transducer and activator of transcription 3 (Homo sapiens), sequence (P40763 whole entry, looked up): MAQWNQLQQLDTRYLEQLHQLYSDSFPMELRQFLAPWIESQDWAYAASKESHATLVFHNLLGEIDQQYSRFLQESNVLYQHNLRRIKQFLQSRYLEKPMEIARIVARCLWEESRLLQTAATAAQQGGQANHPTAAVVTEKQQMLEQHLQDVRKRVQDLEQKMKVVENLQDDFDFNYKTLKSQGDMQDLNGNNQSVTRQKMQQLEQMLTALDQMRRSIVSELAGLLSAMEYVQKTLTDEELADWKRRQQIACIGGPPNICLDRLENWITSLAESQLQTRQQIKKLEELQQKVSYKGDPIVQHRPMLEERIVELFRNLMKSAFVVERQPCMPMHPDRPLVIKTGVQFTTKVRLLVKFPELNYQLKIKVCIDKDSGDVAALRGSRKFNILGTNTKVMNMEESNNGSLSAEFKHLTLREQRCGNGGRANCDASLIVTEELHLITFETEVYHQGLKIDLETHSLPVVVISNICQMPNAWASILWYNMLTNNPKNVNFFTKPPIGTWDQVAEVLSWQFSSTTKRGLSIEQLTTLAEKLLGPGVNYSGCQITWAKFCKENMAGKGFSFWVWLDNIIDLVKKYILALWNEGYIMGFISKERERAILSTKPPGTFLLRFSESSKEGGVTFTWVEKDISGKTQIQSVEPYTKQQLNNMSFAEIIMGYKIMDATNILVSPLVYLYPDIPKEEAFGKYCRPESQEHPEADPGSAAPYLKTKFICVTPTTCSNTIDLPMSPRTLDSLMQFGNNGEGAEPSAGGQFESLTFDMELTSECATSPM
Summary of the method: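 After a 24 h compound incubation, total RNA from MRTU-transfected HepG2 cells was converted to cDNA and reporter sequences PCR-amplified, labelled and profiled by capillary electrophoresis. Gain and loss of signal were referenced to DMSO.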

[16] = ATG_TA_CIS: Attagene CIS-FACTORIAL HepG2 Assay for human TA Basal Promoter (AID 2282964); conditions: HepG2 Attagene CIS-factorial TA basal promoter reporter; actives raise or lower the signal
Summary of the method: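 HepG2 cells transiently transfected with multiple reporter units under cis promoter elements, reporting endogenous transcription factor activity; this endpoint tracks the TA basal promoter as background control. Reporter mRNA after 24 h dosing measured by RT-PCR/capillary electrophoresis; bidirectional fits versus DMSO.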

[17] = ATG_TCF_b_cat_CIS: Attagene CIS-FACTORIAL HepG2 Assay for human T-Cell-Factor with beta-catenin (TCF/b-cat) (AID 2282965); conditions: HepG2 TCF/beta-catenin cis-reporter transcription, actives raise or lower the signal
Summary of the method: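 Endogenous transcription factor activity is captured through cis-promoter reporter constructs transiently introduced into human HepG2 liver cells. Induced reporter mRNA is measured after 24 h and fitted bidirectionally relative to DMSO.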

[18] = ATG_PBREM_CIS: Attagene CIS-FACTORIAL HepG2 Assay for human Phenobarbital-responsive Enhancer Module (PBREM) (AID 2282955); conditions: HepG2 PBREM cis-reporter, Attagene multiplexed transcription; actives raise or lower the signal
Summary of the method: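 Fluorescence of labelled reporter cDNA fragments, resolved by capillary electrophoresis, gives mRNA induction in transfected HepG2 cells treated for 24 h; DMSO serves as negative control and baseline.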

[19] = ATG_RORE_CIS: Attagene CIS-FACTORIAL HepG2 Assay for human RAR-related Orphan Receptor Element (RORE) (AID 2282959); conditions: HepG2 Attagene cis-factorial RORE reporter, mRNA; actives raise or lower the signal
Summary of the method: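 Cells were HepG2 carrying transfected cis-regulated reporter constructs, dosed for 24 hours. Total RNA was reverse-transcribed and reporter cDNA amplified, fluorescently labeled and sized by capillary electrophoresis. Activity was fitted bidirectionally relative to DMSO.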

[20] = ATG_PPRE_CIS: Attagene CIS-FACTORIAL HepG2 Assay for human Peroxisome Proliferator-activated Response Element (PPRE) (AID 2282958); conditions: HepG2 PPRE cis-element reporter, Attagene transcription factor profiling; actives raise or lower the signal
Summary of the method: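 Cells are first transfected transiently with the multiplexed reporter library, then dosed for 24 h. Total RNA is reverse-transcribed, amplified, fluorescently end-labeled and HpaI-cut before capillary electrophoresis; activity is fitted bidirectionally against DMSO controls.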

Measured: AC50

O=C1O[C@@H]2[C@@H](O)[C@H](O)O[C@@H]2[C@H]1O
not listed: [18] | [19] | [20]
inactive: all other assays above

COc1c(Cl)c(Cl)c(Cl)c(Cl)c1Cl
active: [11] 26.2 µM
not listed: [20]
inactive: all other assays above

Clc1cccc(Cl)n1
inactive: all assays above

O=C(O)c1ccc([N+](=O)[O-])cc1
not listed: [12] | [15] | [20]
inactive: all other assays above

CCCC(=O)C(C)=O
active: [11] 16.2 µM
not listed: [12]
inactive: all other assays above

C=C(C)C(=O)OCCOC(=O)CC(C)=O
not listed: [14] | [18] | [19] | [20]
inactive: all other assays above

CC(CC(C)(C)C)CC(C)(C)CC(C)(C)C (stereo unspecified)
not listed: [12] | [19]
inactive: all other assays above

COc1cc(C(C)(C)C)c(O)c(C(C)(C)C)c1
active: [1] 69.8 µM
not listed: [11] | [18]
inactive: all other assays above

CN(C)CCCN
not listed: [20]
inactive: all other assays above

CC(CCO)CCCC(C)(C)O (stereo unspecified)
not listed: [20]
inactive: all other assays above

COC(=O)c1ccc(C)cc1
active: [11] 11.1 µM
not listed: [15] | [20]
inactive: all other assays above

CC(=O)OCCC(C)CC(C)(C)C (stereo unspecified)
inactive: all assays above

O=S(=O)(O)c1ccc(O)c2ncccc12
not listed: [19] | [20]
inactive: all other assays above

N#Cc1ccccc1
not listed: [18]
inactive: all other assays above

Cc1ccc2sc3cccc(C)c3c2c1
active: [6] 52.9 µM
not listed: [15]
inactive: all other assays above
